# The full ranking holds about 33,000 sequences; the median of “E-score (-0.5 to 0.5)” is about -0.04, and the highest 2% start at about 0.36. Only a selection was taken, and the highest values are over-represented in it overall.
# Biological target: T1, Hmlalpha2 (UniProt P0CY09)
# T1 sequence: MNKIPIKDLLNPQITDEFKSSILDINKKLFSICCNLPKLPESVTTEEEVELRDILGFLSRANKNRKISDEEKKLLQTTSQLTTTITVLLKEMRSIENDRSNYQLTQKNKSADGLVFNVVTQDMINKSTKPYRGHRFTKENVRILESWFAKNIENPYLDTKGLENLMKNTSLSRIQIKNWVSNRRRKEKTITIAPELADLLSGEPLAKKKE
# Test: PBM E-score (8-mer binding enrichment) (E-score (-0.5 to 0.5)); higher = stronger / more preferred TF binding
# Conditions: protein concentration: 200 nM; construct: GST-full length
# Procedure: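 Universal 'all 10-mer' protein binding microarrays (Agilent AMADID 015681) probed with GST-tagged S. cerevisiae TFs (full-length or DBD) made by in vitro transcription/translation (PURExpress), about 100-200 nM. Bound TF was detected with fluorescent anti-GST. Each ungapped 8-mer (which stands for itself and its reverse complement) is scored by the PBM enrichment score (E-score), a modified Wilcoxon-Mann-Whitney statistic from -0.5 to +0.5, computed with the Universal PBM Analysis Suite. Scale: above 0.35 generally sequence-specific binding.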
row,Sequence,PBM E-score
1,AGTGTAGA,0.171
2,AATATACA,0.34
3,TCCCTGAA,-0.0392
4,CTCTGCCA,-0.219
5,GTTGTAGA,0.325
6,GAGGTCTA,-0.0189
7,GTCGTGGA,-0.154
8,AAATGTTG,0.0925
9,AACACAAC,0.409
10,GAGTGTAA,0.295
11,TATACAAA,0.265
12,AATGTGTG,0.0802
13,CGTGCCTC,-0.119
14,AGATACAA,0.276
15,AGACCACT,-0.00203
16,GGGGGGCA,-0.328
17,GAATCTTA,-0.127
18,ATAAACAA,0.323
19,TAAACGGA,0.0215
20,ACATATGT,0.369
21,GACACAAC,0.264
22,ATCATGAA,-0.0623
23,GGGTAATA,0.193
24,CAGGGGCG,-0.0915
25,AGTAATAA,0.257

row,Sequence,PBM E-score
1,ACGAGCCA,0.0562
2,GCGCGTGA,0.134
3,AAATGTAT,0.277
4,GGTATACA,0.254
5,AAAGGGAC,-0.2
6,GCCATCTA,-0.19
7,GATAACAA,0.324
8,ATGTTTAC,0.433
9,AACATACA,0.368
10,GACACGCA,0.301
11,ATCACGAT,-0.0443
12,CAATACAA,0.256
13,GAGAATAC,0.242
14,AGACATAT,0.0652
15,CGTAAGAA,0.106
16,CGCTGAGA,-0.139
17,CTTAACAC,0.419
18,AACGTAAT,0.379
19,GGGTGTAC,-0.0223
20,ACGTAAGC,0.0597
21,GTAAGTAC,0.234
22,AGAAGGAA,-0.351
23,AGTCTATC,-0.0461
24,ATAAACAT,0.383
25,AGCTGGAC,-0.0393

row,Sequence,PBM E-score
1,CACACGAC,0.223
2,CATCAACA,0.297
3,AGCATTGC,0.0222
4,CTATTGCA,0.117
5,GAGTTAGA,-0.0875
6,CCGTGTAG,0.452
7,AAAAAGAT,-0.00444
8,GCCTGTAC,0.101
9,GTCGACCA,-0.0364
10,GTGTTATA,0.444
11,AGCCTAAG,-0.223
12,TAAACACA,0.379
13,AGACACAA,0.172
14,AAGAACCG,0.117
15,CCATGTGA,0.184
16,TACGCGCA,0.252
17,ACGTGTAC,0.382
18,ATGAAACC,0.0645
19,GACTTGGC,-0.347
20,ATGTAGTG,0.332
21,ATATTCTA,0.169
22,GTTTTGAA,0.315
23,GCATGCGA,0.0698
24,CTGTTCTA,0.102
25,GCGATGTA,0.366

row,Sequence,PBM E-score
1,AGTACATC,0.233
2,ATGTCAAT,0.4
3,ACACCCAT,-0.0488
4,GCATGCTA,0.00271
5,ACATATTG,0.142
6,CCTACAAA,0.0287
7,ACCTTACC,0.0897
8,CAAGAGCA,-0.00496
9,AGTGCTCG,-0.187
10,ATAAACAC,0.365
11,ATTGTTGG,0.151
12,ACGGCGAT,-0.0673
13,CCAATGCG,-0.181
14,TCGACTCA,0.0619
15,GTGTAAAA,0.467
16,GACATGCA,0.294
17,ATCTTGTA,0.383
18,ACTACCGA,-0.12
19,TCATGAGA,0.0706
20,GGTAAGAA,-0.0659
21,CGATTGCG,-0.0285
22,ATCATGCG,-0.0811
23,AGTGCCAG,-0.0844
24,CAAGTACA,0.266
25,GTACACTA,0.135

row,Sequence,PBM E-score
1,CCATGTAG,0.416
2,ATCACACG,0.371
3,AAACATGC,0.37
4,AAGAGGGA,-0.246
5,AGGGTGAC,-0.182
6,TGGTCCAA,-0.192
7,AATTTCAC,0.0769
8,CCGTAAAC,0.199
9,AAAGGCTC,-0.223
10,ACAACATA,0.382
11,AGTGCCAC,-0.215
12,ACACGCAC,0.382
13,GCGTAATA,0.373
14,ATGTACAA,0.433
15,AGTGTAAA,0.38
16,CTTGCGTA,0.286
17,ATGCTAAG,0.027
18,AGCATAGC,0.0169
19,CACAAAGG,-0.0549
20,AAGTTCCG,-0.0355
21,TAACAAGA,0.377
22,ACAGTAAG,0.064
23,ACCCTTAA,-0.0263
24,AGTGTTAG,0.0767
25,TAACACAA,0.43

row,Sequence,PBM E-score
1,TCAGAAGA,-0.267
2,ATCCCTAG,-0.00744
3,CGCGTATA,0.372
4,GCTGTGAA,0.0585
5,AAGTGTAC,0.0982
6,CACGTAAC,0.196
7,CTATGTGA,0.172
8,CACATGGG,-0.0456
9,ATGCGAAT,-0.0339
10,GATGGACA,-0.0833
11,GGTGTTAA,0.361
12,ATATCTCG,-0.151
13,TATCTACA,0.371
14,GTTGTTGA,0.259
15,CTAGGCGC,-0.158
16,CTATTACA,0.442
17,CGTTGAAA,0.0902
18,ATATACAA,0.343
19,ATTTTACG,0.31
20,CCAGGACG,0.0263
21,CCTTTACA,0.448
22,ACATTACT,0.303
23,TCCTACCA,-0.318
24,AGTTTTAA,0.169
25,ACGACATA,0.134

row,Sequence,PBM E-score
1,CACACGTC,0.166
2,AAAACACA,0.333
3,CTCTACGC,0.0772
4,AAGAAGAT,-0.0289
5,CATCGACA,-0.0243
6,TCAGCGGA,-0.169
7,GTGTTAAC,0.462
8,ATTTACAA,0.453
9,ACGTATTA,0.345
10,CGGCGGCC,-0.188
11,GCGGTGCA,-0.281
12,GGAAACAC,0.119
13,GAGTTAAC,0.234
14,TGATTAAA,0.133
15,CGCGTAGA,0.359
16,CACGCGTA,0.277
17,ACACGCCC,0.371
18,AGTGTGTG,0.127
19,AGATGGAT,-0.265
20,GACATGTC,0.327
21,TGAAGCAA,0.0475
22,CCGTTAAA,0.125
